The results in this text go back to PubChem BioAssay (NCATS).

Values without a mark were called inactive. For some of these results: Measured potencies and affinities stand elsewhere. Calls of active or inactive are those of the source. No rule for the calls is given here.

The conditions of experiment [1]: Ebola virus entry assay, green fluorescence channel.
The conditions of experiment [2]: Ebola virus entry assay, blue channel fluorescence.
The conditions of experiment [3]: Ebola virus entry assay, ratio channel.
The conditions of experiment [4]: Ebola virus entry assay, green channel fluorescence.
The conditions of experiment [5]: Ebola virus entry assay, reporter ratio channel; Channel type: primary.
For efficacy in this document: 0% is about no effect.

On to `NC(=O)C(=O)N/N=C/c1ccc([N+](=O)[O-])o1`, for which the efficacy in experiment [1] was 21.5%. For the same molecule, the result in experiment [2], in experiment [3], in experiment [4] and in experiment [5] was inactive.

With `COc1cc(CC(C)N)cc2c1OCO2` (stereo not given), the efficacy in experiment [1] is 23.1%. In addition, the concentration at half-maximal activity (AC50) in experiment [2] and in experiment [5] was 35.5 µM (active) throughout. The result in experiment [3] and in experiment [4] was inactive.

As to `CC1=C(C(=O)O)N2C(=O)[C@@H](NC(=O)[C@H](N)C3=CCC=CC3)[C@H]2SC1`, the efficacy in experiment [1] is -21.8%. For the same molecule, the call in experiment [2], in experiment [3], in experiment [4] and in experiment [5] was inactive.

For the molecule `C[C@H](N)C(=O)N[C@@H](C)C(=O)NC1[C@H]2CN(c3nc4c(cc3F)c(=O)c(C(=O)O)cn4-c3ccc(F)cc3F)C[C@@H]12` (stereo not given in full), the efficacy in experiment [1] was 11%. Besides, the result in experiment [2], in experiment [3], in experiment [4] and in experiment [5] was inactive.

For the molecule `COCCc1ccc(OCC2CO2)cc1` (stereo not given), the efficacy in experiment [1] was 25.5%. Further, the molecule was classed as inactive in experiment [2], in experiment [3], in experiment [4] and in experiment [5].

With `CC(C)(C)C(=O)OCOC(=O)[C@@H]1N2C(=O)[C@@H](NC(=O)[C@H](N)c3ccccc3)[C@H]2SC1(C)C`, in experiment [1], the efficacy was 35%. The concentration at half-maximal activity (AC50) in experiment [2] is 12.6 µM (active); in experiment [3] it was 20 µM (active); in experiment [5], 20 µM (active). Moreover, in experiment [4], the outcome was inactive.

For the molecule `Oc1c(Cl)cc(Cl)c(Cl)c1Cc1c(O)c(Cl)cc(Cl)c1Cl`, in experiment [1], the efficacy was 19.2%. The AC50 was 28.2 µM (active) in experiment [2], 15.8 µM (active) in experiment [3] and 15.8 µM (active) in experiment [5]. Moreover, the molecule was called inactive in experiment [4].

With `Cc1cccc(N(C)C(=S)Oc2ccc3ccccc3c2)c1`, in experiment [1], the efficacy was 22.5%. Further, the AC50 in experiment [2], in experiment [3] and in experiment [5] was 25.1 µM (active) throughout. The outcome in experiment [4] was inactive.

As for `CCOC(=O)c1c(N)sc2c1CCN(Cc1ccccc1)C2`, in experiment [1], the efficacy is 21.5%. Besides, the molecule was called inactive in experiment [2], in experiment [3], in experiment [4] and in experiment [5].

With `COC(=O)C1=C(C)NC(C)=C(C(=O)O[C@@H]2CCCN(Cc3ccccc3)C2)[C@@H]1c1cccc([N+](=O)[O-])c1`, in experiment [1], the efficacy was 39.4%. Also, the results for the AC50 in experiment [2] and in experiment [5] were 39.8 µM (active) and 35.5 µM (active), respectively. Besides, the outcome in experiment [3] and in experiment [4] was inactive.

For `Cc1c(N)cccc1C(F)(F)F`, the efficacy in experiment [1] was 32.5%. Besides, the molecule was classed as inactive in experiment [2], in experiment [3], in experiment [4] and in experiment [5].

`CCCC(=O)O[C@]1(C(=O)CCl)[C@@H](C)C[C@H]2[C@@H]3CCC4=CC(=O)C=C[C@]4(C)[C@@]3(F)C(=O)C[C@@]21C`: the efficacy in experiment [1] is 17%. The AC50 is 35.5 µM (active) in experiment [2], 20 µM (active) in experiment [3] and 20 µM (active) in experiment [5]. Moreover, the outcome in experiment [4] was inactive.

As for `Oc1ccc(Cl)cc1Cc1cc(Cl)ccc1O`, the efficacy in experiment [1] was 31.6%. Besides, the values for the concentration at half-maximal activity (AC50) in experiment [2], in experiment [3] and in experiment [5] were 3.55 µM (active), 11.2 µM (active) and 11.2 µM (active), respectively. Moreover, the molecule was classed as inactive in experiment [4].

For the molecule `CC(C)NCC(O)c1ccc2ccccc2c1` (stereo not given), the efficacy in experiment [1] was 20.8%. Further, the AC50 was 31.6 µM (active) in experiment [2], 25.1 µM (active) in experiment [3] and 25.1 µM (active) in experiment [5]. In experiment [4], the outcome was inactive.

As for `CC(=O)Oc1ccc(C(c2ccc(OC(C)=O)cc2)c2ccccn2)cc1`, in experiment [1], the efficacy is -19%. Moreover, the molecule was classed as inactive in experiment [2], in experiment [3], in experiment [4] and in experiment [5].

On to `CC[C@H](c1ccc(O)cc1)[C@@H](CC)c1ccc(O)cc1`, for which the efficacy in experiment [1] is -12.4%. The half-maximal activity concentration (AC50) in experiment [2] is 20 µM (active); in experiment [3], 25.1 µM (active); in experiment [5], 25.1 µM (active). Moreover, in experiment [4], the molecule was called inactive.

On to `CC(C)NCC(O)COc1ccc(COCCOC(C)C)cc1` (stereo not given), for which the efficacy in experiment [1] is 22.5%. The AC50 is 15.8 µM (active) in experiment [2], 12.6 µM (active) in experiment [3] and 12.6 µM (active) in experiment [5]. The outcome in experiment [4] was inactive.

As for `C#C[C@]1(O)CC[C@H]2[C@@H]3CCc4cc(O)ccc4[C@H]3CC[C@@]21C`, the efficacy in experiment [1] is -19.9%. Also, the half-maximal activity concentration (AC50) in experiment [2], in experiment [3] and in experiment [5] was 11.2 µM (active) in each case. In experiment [4], the call was inactive.

For `Cc1cc(=O)oc2cc(O)ccc12`, the efficacy in experiment [1] was -26.6%. Further, the molecule was called inactive in experiment [2], in experiment [3], in experiment [4] and in experiment [5].

Regarding `COc1ccccc1N1CCN(CCCNc2cc(=O)n(C)c(=O)n2C)CC1`, in experiment [1], the efficacy is 43.6%. Moreover, the values for the concentration at half-maximal activity (AC50) in experiment [2] and in experiment [5] were 28.2 µM (active) and 39.8 µM (active), respectively. Also, the result in experiment [3] and in experiment [4] was inactive.

On to `CCCCCCCCCCCCCCCCC(C(=O)O)C(O)(CC(=O)O)C(=O)O` (stereo not given), for which, in experiment [1], the efficacy is -32%. For the same molecule, the call in experiment [2], in experiment [3], in experiment [4] and in experiment [5] was inactive.

For the molecule `CN(C)CCN(Cc1ccccc1)c1ccccn1`, in experiment [1], the efficacy is 35.7%. Further, the half-maximal activity concentration (AC50) in experiment [2] is 22.4 µM (active); in experiment [3], 20 µM (active); in experiment [5] it was 20 µM (active). Besides, the molecule was called inactive in experiment [4].

In the case of `CC(C)n1nc(-c2cc3cc(O)ccc3[nH]2)c2c(N)ncnc21`, the efficacy in experiment [1] was 37.9%. The half-maximal activity concentration (AC50) in experiment [2] was 2.82 µM (active); in experiment [3], 2.24 µM (active); in experiment [5], 2.24 µM (active). Further, the outcome in experiment [4] was inactive.

On to `CC1(c2ccccc2)OC(C(=O)O)=CC1=O` (stereo not given), for which the efficacy in experiment [1] was -18.5%. Moreover, the molecule was called inactive in experiment [2], in experiment [3], in experiment [4] and in experiment [5].

As to `CC[C@]1(O)CC[C@H]2[C@@H]3CCC4=CCCC[C@@H]4[C@H]3CC[C@@]21C`, in experiment [1], the efficacy was 22.6%. The values for the AC50 in experiment [2], in experiment [3] and in experiment [5] were 17.8 µM (active), 15.8 µM (active) and 15.8 µM (active), respectively. The call in experiment [4] was inactive.

With `COc1ccc(CN2CCN(C(c3ccc(F)cc3)c3ccc(F)cc3)CC2)c(OC)c1OC`, the efficacy in experiment [1] was 25.5%. For the same molecule, the values for the AC50 in experiment [2], in experiment [3] and in experiment [5] were 7.08 µM (active), 10 µM (active) and 10 µM (active), respectively. The result in experiment [4] was inactive.

The term AC50 denotes the concentration at which the activity in the assay is half-maximal.
